“And” between values parts separate entries of the source, which are not always exact repeats. Equal entries are not always repeated. Inconclusive results are not listed. Entries that show only a call come without a potency. The source made the active and inactive calls. Calls follow the shape of the dose curve; as a rule, active = well fitted inhibition curve with a large enough effect in the repeat runs; inconclusive = weak or mixed curves; inactive = no such curve, though single readings can be large or run the other way.
Potency is read from the fitted curve at half-maximal effect.

This assay in a line: qHTS assay to identify small molecule antagonists of the thyroid receptor (TR) signaling pathway (AID 743065). Also: nearly all actives have a fitted effect of over 55% in size. The following applies: GH3.TRE-Luc, T3-stimulated luciferase inhibition, 23.5 h; series mostly up to 70.3 µM. The source says:
U.S. Tox21 Program National Center for Advancing Translational Sciences [NCATS] NIH Chemical Genomics Center [NCGC] U.S. Environmental Protection Agency [EPA] National Institutes of Environmental Health Sciences [NIEHS] National Toxicology Program [NTP] U.S. Food and Drug Administration [FDA] Tox21 Assay Overview: Thyroid receptor (TR), a nuclear hormone receptor, plays an important role in development, proliferation, differentiation, metabolism, brain function, and cardiovascular system. […] To profile the Tox21 10K compound library in TR signaling, a cell-based GH3-TRE-Luc assay (GH3.TRE-Luc cell line, developed by the laboratory of Dr. Albertinka J. Murk, Wageningen University) was used to measure the inhibition of TR. GH3 (rat pituitary tumor) cells stably expressing a TR activity sensor consisting of two TR response elements and a luciferase reporter gene.
Tox21 Assay Protocol Summary: GH3.TRE-Luc cells were dispensed at 1500 cells/4 uL/well into 1536-well white solid bottom plates using a Multidrop Combi dispenser (Thermo Fisher Scientific Inc., Waltham, MA). After the assay plates were incubated at 37 C for 4 hours, 23 nL of library compound or DMSO controls was transferred to the assay plates by a pintool station (Kalypsys, San Diego, CA), followed by addition of 1 ul of T3 (1 nM, final concentration in the wells) to stimulate TR transactivation. The assay plates were incubated at 37 C for 23.5 h, and then 1 uL of CellTiter-Fluor reagent (Promega, Madision, WI) of measuring cytotoxicity was added to each well using a Bioraptr Flying Reagent Dispenser (FRD) workstation (Beckman Coulter, Indianapolis, IN, USA). The plates were incubated at 37 C and 5% CO2 for additional 30 min, and fluorescence intensity was measured by a ViewLux plate reader (PerkinElmer, Shelton, CT). For measuring luciferase reporter gene activity, 4 uL of ONE-Glo Luciferase Assay reagent (Promega) was added to each well using a Bioraptr FRD (Beckman Coulter), followed by 30 min incubation at room temperature. The luminescence intensity of plates was recorded by a ViewLux plate reader (PerkinElmer, Shelton, CT).
A general note: qHTS replaces the single test concentration by a dilution series.
In the case of `C=CC(=O)OCCN(C)C`, the Potency result is “inactive”.
Same read-out and setting: then `O=C(Cl)C(Cl)(Cl)Cl`, with “inactive”.
Same read-out and setting: then `Cl/C=C/CCl`, with “inactive”; and `CCNc1nc(NCC)nc(SC)n1`, with “inactive”.
On the same count and under the same terms, then `CC(=O)OCC1=C(C(=O)O)N2C(=O)[C@@H](N)[C@H]2SC1`, with “inactive”; and `Clc1nc(Cl)nc(Nc2ccccc2Cl)n1`, with “inactive”.
Turning to `Brc1c(Br)c(Br)c(Br)c(Br)c1Br`, the activity, negative = inhibition was 36% [at 8.44 µM] (inactive).
`[P]#[In]`: the Potency result was “inactive”.
Regarding `NCCOS(=O)(=O)O`, the Potency entry is “inactive”.
On the same count and under the same terms, then `CCCOC(=O)Cc1ccc(OCC(=O)N(CC)CC)c(OC)c1`, with “inactive”; and `CCCC(C)C1(CC)C(=O)N=C(S)NC1=O` (stereo not given), with “inactive”; and `CC(=O)CN(CC(C)=O)N=O`, with “inactive”.
Same read-out and setting: then `CCC(C)(C#N)N=NC(C)(C#N)CC` (stereo not given), with “inactive”; and `COc1ccc2c(C(=O)c3ccc(Cl)cc3)c(C)n(CC(=O)O)c2c1`, with “inactive”; and `CCOC(=O)COc1ccc(Cl)cc1Cl`, with “inactive”.
Take `O=C1C2CC=CCC2C(=O)N1SC(Cl)(Cl)Cl` (stereo not given): the Potency was 2.98 µM (active) and 68.3 µM (active) and 1.69 µM (active).
With `CCN[C@@H](C)Cc1ccccc1`, the Potency result is “inactive”.
Same read-out and setting: then `OCC(Cl)CCl` (stereo not given), with “inactive”; and `CCC1(c2ccccc2)CCC(=O)NC1=O` (stereo not given), with “inactive”.
The same measure, in the same setting: then `CN1COCN(Cc2cnc(Cl)s2)/C1=N\[N+](=O)[O-]`, with “inactive”; and `NC1(c2ccccc2)CCCCC1`, with 48.1 µM (active); and `CC(Cl)(Cl)Cl`, with “inactive”.
In the case of `CCCN1CCC[C@@H]2Cc3[nH]ncc3C[C@H]21`, the Potency result is “inactive”.
With `CC[C@@H](CO)NC(=O)[C@@H]1C=C2c3cccc4[nH]cc(c34)C[C@H]2N(C)C1`, the Potency result was “inactive”.
The same measure, in the same setting: then `CCCCCCCC(=O)Cl`, with “inactive”; and `ClCOCCl`, with “inactive”; and `ClCC1CO1` (stereo not given), with “inactive”.
On the same count and under the same terms, then `CC(C)N(Cc1ccccc1)C(=O)C(C)(C)C`, with “inactive”; and `CCN(CC)CCOC(=O)C(O)(c1ccccc1)c1ccccc1`, with “inactive”.
Still for that read-out and setting: then `COC(=O)c1ccc(CBr)cc1`, with “inactive”; and `CCC(=O)c1ccc(Cl)cc1`, with “inactive”.
In the case of `NCC1(CC(=O)O)CCCCC1`, the Potency entry was “inactive”.
Same read-out and setting: then `COc1cccc(C=O)c1`, with “inactive”; and `ClC1=C(Cl)C2(Cl)C(CBr)CC1(Cl)C2(Cl)Cl` (stereo not given), with 26.6 µM (active) and 43.3 µM (active).
Same read-out and setting: then `BrCc1ccc(Br)cc1`, with “inactive”; and `C[C@@H](N)[C@@H](O)c1ccccc1`, with “inactive”.
Same read-out and setting: then `S=C=S`, with “inactive”.
`COC(=O)[C@@H](N)CCCN/C(N)=N/[N+](=O)[O-]`: the Potency entry is “inactive”.
Take `C(COCC1CO1)OCC1CO1` (stereo not given): the Potency is 43.3 µM (active).
The same measure, in the same setting: then `BrCC1CO1` (stereo not given), with “inactive”.

The values above are taken from PubChem BioAssay (Tox21).
